Measurements reported in PubChem BioAssay AID602384 (National Center for Advancing Translational Sciences (NCATS), 2012).
The source made the active and inactive calls. The call rests on the fitted dose curve; in most records, active means well fitted curve in the direction sought with a large enough effect; inactive means no such curve, though single readings can be large or run the other way.

These molecules were tested against Pyruvate kinase PKM (Homo sapiens) (UniProt P14618) (assay: qHTS for Activators of Human Muscle Isoform 2 Pyruvate Kinase: Extended Characterization). Details: purified PKM2, ATP production, Kinase-Glo luminescence.
Procedure: Human pyruvate kinase muscle 2 (hPK-M2) enzyme was supplied as a highly purified (>95% pure) preparation from Harvard Medical School and assayed for its ability to generate ATP from ADP using phosphoenolpyruvate (PEP) as a substrate. ATP generation was detected in a coupled reaction by luciferase-mediated luminescence, an ATP-dependent process. Pyruvate kinase substrates, PEP and ADP, were present in the assay at Km and approximately 10-fold below Km respectively. The enzyme was assayed at an intermediate level of activity to screen for both inhibitors and activators. NIH Chemical Genomics Center [NCGC] NIH Molecular Libraries Probe Centers Network [MLPCN] MLPCN Grant: MH085679 Assay Submitter (PI): Matthew G. Vander Heiden, Harvard Medical School
Three uL of substrate mix (at r.t.) in assay buffer (50 mM Imidazole pH7.2, 50 mM KCl, 7 mM MgCl2, 0.01% Tween 20, 0.05% BSA) was dispensed into white solid bottom 1,536 well microtiter plates so that the final concentrations of substrates in the assay were 0.1 mM ADP and 0.5 mM PEP. 23 nL of compound were delivered by a pin tool and 1 uL of enzyme mix (final concentration of 0.1 nM) in assay buffer (4 degree Celsius) was added. Plates were incubated at room temperature for 1 hour. Two uL of detection mix (Kinase-Glo, Promega; at 4 degree Celsius protected from light) was added and luminescence read by a ViewLux (Perkin Elmer) at 1 second exposure/plate. Data were normalized to the uninhibited (column 3) and AC100 inhibition (no enzyme in column 2). To monitor activation, the first column contained a titration of the activator, NCGC00031955-03 (16-point 1:2 dilutions in duplicate starting at 57 uM) and the first 16 rows of column 4 contained 57 uM of NCGC00031955-03.

Pyruvate kinase PKM (Homo sapiens), sequence (P14618 whole entry, looked up, canonical isoform): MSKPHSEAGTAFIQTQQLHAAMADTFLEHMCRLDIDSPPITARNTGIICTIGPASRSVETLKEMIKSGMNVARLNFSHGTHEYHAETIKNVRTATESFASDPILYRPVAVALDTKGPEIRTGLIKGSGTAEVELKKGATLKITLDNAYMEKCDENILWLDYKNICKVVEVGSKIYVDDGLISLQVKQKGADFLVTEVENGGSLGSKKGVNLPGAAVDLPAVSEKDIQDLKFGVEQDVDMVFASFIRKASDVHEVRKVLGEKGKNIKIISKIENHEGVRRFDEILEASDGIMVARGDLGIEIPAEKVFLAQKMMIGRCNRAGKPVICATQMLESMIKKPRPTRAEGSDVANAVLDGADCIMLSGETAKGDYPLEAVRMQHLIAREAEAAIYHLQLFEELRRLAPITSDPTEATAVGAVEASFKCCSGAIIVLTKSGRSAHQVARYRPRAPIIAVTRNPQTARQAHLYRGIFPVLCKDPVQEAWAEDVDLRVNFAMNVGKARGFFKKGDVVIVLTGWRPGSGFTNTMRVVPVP

Potency, active:
Cc1cc2c(s1)c1cnn(Cc3ccc(F)cc3F)c(=O)c1n2C 891 nM
Cc1cc2c(s1)c1cnn(Cc3cc(F)c(F)cc3F)c(=O)c1n2C 1120 nM
Cc1cc2c(s1)c1cnn(Cc3c(Cl)ccc(C)c3F)c(=O)c1n2C 1260 nM
COc1cccc(Cn2ncc3c4sc(S(C)=O)cc4n(C)c3c2=O)c1 (stereo not given) 73 nM
Cc1cc2c(s1)c1cnn(Cc3cc(F)ccc3F)c(=O)c1n2C 1120 nM
